Only some compounds are listed: those with a hit (about 1.5% of all), similar ones and a draw of the others.
rTrxR1 inhibitor – inhibitors of rat thioredoxin reductase 1 | recombinant rTrxR1, NADPH fluorescence consumption, selenite substrate | Potency, µM (top dose mostly 114 µM), without a hit: at the highest dose activity change, negative = inhibition, usual class: inhibitors | 390,000 tested, 1% active; further: potency means the concentration at half of the fitted maximal effect; nearly all actives have a fitted effect of over 65% in size
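Rat TrxR1 (90 nM in the dispensed reagent) was pre-reduced with 400 uM NADPH for 5 min at room temperature, then incubated with compound for 15 min. After 400 uM selenite was added, NADPH fluorescence (Ex 340/Em 450 nm) was followed for 8 min.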
mIDH1 inhibitor – inhibitors of human mutant IDH1 R132H; IDH1-R132H enzyme, NADPH consumption, diaphorase/resazurin fluorescence; Potency, µM (highest dose often 76.6 µM), for inactives: top-dose activity change, negative = inhibition, usual class: inhibitors; AID 602179; 390,000 tested, 0.093% active; O75874; further: potency means the concentration at half of the fitted maximal effect; nearly all actives have a fitted effect of over 65% in size
Target sequence (O75874 whole entry R132H, stated change not applied): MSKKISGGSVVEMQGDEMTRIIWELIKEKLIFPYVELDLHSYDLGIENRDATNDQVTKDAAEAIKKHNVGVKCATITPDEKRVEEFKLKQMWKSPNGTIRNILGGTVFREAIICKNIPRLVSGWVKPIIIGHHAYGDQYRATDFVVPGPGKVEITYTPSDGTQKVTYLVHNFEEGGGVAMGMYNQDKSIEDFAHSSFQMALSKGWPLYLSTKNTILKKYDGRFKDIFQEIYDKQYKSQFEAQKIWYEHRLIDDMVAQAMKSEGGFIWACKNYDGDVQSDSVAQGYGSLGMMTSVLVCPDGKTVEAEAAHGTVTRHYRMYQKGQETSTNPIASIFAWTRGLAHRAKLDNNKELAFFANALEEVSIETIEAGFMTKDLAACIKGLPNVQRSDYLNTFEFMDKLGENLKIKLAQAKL
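IDH1-R132H (0.5 ug/mL) preincubated 30 min with compound, then NADPH (0.016 mM) and alpha-KG (2 mM) added; 80 min at RT, pH 7.5. Remaining NADPH coupled via diaphorase/resazurin to fluorescence (540/590 nm); concentration-response curves normalized to no-enzyme control.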
Coupling enz – inhibits coupling enzyme system, counter-screen for aldolase hits | coupling enzyme system counterscreen, AmpLite Red fluorescence | activity change, negative = inhibition, % at 58.2 µM, hits read low | 290,000 tested, 0.67% active | AID 2472; in the data active means activity change below about -30%
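Fluorescence at 525 nm excitation and 598 nm emission measured inhibition of the coupled detection system without aldolase. Compounds (at 57.5 uM final) were preincubated 10 min at room temperature with coupling enzyme reagent before a 20 min substrate/AmpLite Red step.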
TrxR1 substrate – substrates of rat thioredoxin reductase 1; O89049; purified TrxR1 substrate turnover, NADPH consumption readout; Potency, µM (series often up to 114 µM), inactives show at the top dose activity change, negative = substrate turnover; 390,000 tested, 0.01% active; AID 588456; further: potency means the concentration at half of the fitted maximal effect; nearly all actives have a fitted effect of over 50% in size
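Rat TrxR1, dispensed at 90 nM, was prereduced with 400 uM NADPH (final) for 5 min at ~22 deg C, then incubated with compound 15 min before 400 uM selenite. A first-read NADPH fluorescence drop versus no-compound background flagged substrates.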
Eya2 inh – Eya2 (human) phosphatase inhibition; 330,000 tested, 0.006% active; Potency, µM (titrated, usually from 76.9 µM), for the others: at the highest dose activity, negative = inhibition, hits mostly inhibitors; O00167; recombinant Eya2, OMFP fluorescence dephosphorylation (OMFP is methylfluorescein phosphate); AID 488837; further: potency means the concentration at half of the fitted maximal effect
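Eya2 protein (added as 0.2 uM solution) was preincubated with compound for 10 min at ambient temperature in 50 mM HEPES pH 7.5, 50 mM NaCl, 5 uM MgCl2, 0.05% BSA, 1 mM DTT. OMFP (added at 50 uM) then reacted 10 min; fluorescence read at 485/525 nm.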
* marks the source's active call; other numbers are inactive results; ? = inconclusive; / = no result shown; ! = not confirmed by another sample; [ ] = remark or other dose. Unless noted, the call rests on the fitted dose curve; in most records, active means well fitted curve in the direction sought with a large enough effect; inconclusive means small, poorly fitted or top-dose-only effect, or another doubt; inactive means no such curve, though single readings can be large; an effect the other way counts as inactive or inconclusive. On the % scale 0 is the no-effect control and ±100 the full control effect.

SMILES	rTrxR1 inhibitor	mIDH1 inhibitor	Coupling enz	TrxR1 substrate	Eya2 inh
Cc1cccc(C(=O)NC(=S)Nc2ccc(N3CCOCC3)cc2)c1	32µM*	-2%	-2	-8%	-2%
COc1ccc2c(c1)CC/C(=C\C=C\c1ccccc1OC)C2=O	?	15%	-40*	5%	5%
Cc1c(S(=O)(=O)c2ccccn2)c(N)n(Cc2ccccc2)c1C	11µM*	11%	0	2%[57.1 µM]	0%
O=C1C=C(N2CCOCC2)c2cccc3cccc1c23	/	13%	/	/	/
CC1=C(C)C(=O)N(c2ccccn2)C1=O	10%[57.1 µM]	1%	1	-9%	13%
O=C(NN=c1c(=O)c2ccccc2c1=O)c1ccccc1	-9%	19%	-43*	-13%	-10%
O=C(O)/C=C1\NC(=O)c2ccccc21	-19%	7%	7	2%[57.1 µM]	-13%
CCOC(=O)C1C(=O)NC(SCC(=O)OC)=C(C#N)C1c1ccccc1OCC (centres undefined)	12%	-3%	2	0%	/
Cc1ccc(-c2nn3c(C)nnc3s2)cc1NC(=O)c1ccc(-c2cccc(Cl)c2)o1	35µM*	4%	2	-5%	-8%
CCOc1ccc(C(c2c(O)nc(SC)n(C)c2=O)c2c(O)nc(SC)n(C)c2=O)cc1	8.9µM*	2%	8	9%	23%
COc1cc(C(C#N)N2CCC(c3ccccc3)=N2)ccc1O (centres undefined)	22µM*	9%	0	-4%	4%
CCN(N=O)c1ccc(/C=C/c2ccnc3ccccc23)cc1	11%	/	/	-7%	/
CC(C)Nc1oc(-c2ccccc2)nc1-c1cccc2ccccc12	/	/	1	/	/
COc1cc(Cl)c(CC(=O)NO)cc1OC	13%	/	/	11%	/
CCCN1CNc2c(c(=O)[nH]c(=S)n2CCc2ccsc2)C1	-9%	/	/	1%	/
CCCN(CCC)C1CC(=O)N(Cc2ccccc2)C1=O (centres undefined)	20µM*	0%	2	7%	-9%
Cc1ccc(S(=O)(=O)/N=C2/C=C(Sc3ncn[nH]3)C(=O)c3ccccc32)cc1	?	22%	-55*	10µM*	-20%
Oc1cc2c(cc1O)C1c3ccc(O)c(O)c3OCC1(O)C2 (centres undefined)	?	-3%	-72*!	-4%	-2%
Cc1cc(NC(=O)CC(C)C)c(=O)n(Cc2ccccc2F)c1	-20%	17%	-36*	14%	-15%
CCN(Cc1cccc(S(=O)(=O)O)c1)c1ccc(C(=C2C=CC(=[N+](CC)Cc3cccc(S(=O)(=O)O)c3)C=C2)c2ccc(O)cc2S(=O)(=O)O)cc1	37%[0.0914 µM]	/	/	-18%	/
CSCC[C@H](N)C(=O)N[C@@H](CCC(=O)O)C(=O)N[C@H](C(=O)NCC(=O)N[C@@H](Cc1c[nH]c2ccccc12)C(=O)N[C@@H](Cc1ccc(O)cc1)C(=O)N[C@@H](CCCNC(=N)N)C(=O)N[C@@H](CO)C(=O)N1CCC[C@H]1C(=O)N[C@@H](Cc1ccccc1)C(=O)N[C@@H](CO)C(=O)N[C@@H](CCCNC(=N)N)C(=O)N[C@H](C(=O)N[C@H](C(=O)N[C@@H](Cc1cnc[nH]1)C(=O)N[C@@H](CC(C)C)C(=O)N[C@@H](Cc1ccc(O)cc1)C(=O)N[C@@H](CCCNC(=N)N)C(=O)N[C@@H](CC(N)=O)C(=O)NCC(=O)N[C@@H](CCCCN)C(=O)O)C(C)C)C(C)C)C(C)C	/	/	0	/	/
C=C(CN(C)C)C(=O)c1ccc(OC2OC(COC(C)=O)C(OC(C)=O)C(OC(C)=O)C2OC(C)=O)cc1 (centres undefined)	2.8µM*	-1%	/	9%[11.4 µM]	/
COc1ccc(C2=Nn3c(nnc3-c3ccc(OC)cc3OC)SC2)c(OC)c1	/	/	1	/	/
CCOC(=O)c1sc(N2C(=O)C(O)=C(C(=O)c3ccco3)C2c2ccco2)nc1C (centres undefined)	32µM*	8%	-2	-9%	1%
OCCC1CN(Cc2c(O)ccc3ccccc23)CCN1CCc1ccccc1 (centres undefined)	?	13%	-38*	2%	3%
SMILES	rTrxR1 inhibitor	mIDH1 inhibitor	Coupling enz	TrxR1 substrate	Eya2 inh
CC(C)N1CC=C2C(C#N)=C(N)C(C#N)(C#N)C(c3ccccc3)C2C1 (centres undefined)	12%	?	-17	85%	-10%
Nc1ncnc2oc(-c3ccco3)c(-c3ccco3)c12	-43%[57.1 µM]	6%	-31*	48%	5%
CC(=O)Nc1ccc(C(=O)Nc2ccc(S(=O)(=O)N3CCOCC3)cc2)cc1	2%	2%	-1	-1%	-9%
COc1ccc(OC)c(C2=Nn3c(nnc3-c3ccccc3O)SC2)c1	/	/	-4	/	/
CN(C)C(=O)/C(C#N)=C\c1cc(Br)c(Sc2ccc(Cl)cc2)o1	-5%	4%	-51*	-2%	6%
COc1ccccc1NC(=O)c1c(NCc2ccc(C)o2)sc2c1CCCCC2	14µM*	-5%	/	2%[57.1 µM]	/
CCc1c2c(nc3ccc4c(c13)OCCO4)-c1nc3ccccc3c(=O)n1C2	13%	/	-4	18%	/
COc1ccc(C#Cc2c[nH]c(=O)c3cncnc23)cc1OC	2%	/	/	-6%	/
N#Cc1c(N2CCOCC2)nc(N)c2c(N)nc3c(c12)CC(CCl)O3 (centres undefined)	0%	-9%	-5	17%	-5%
O=C(C[N+]12CCCc3cccc(c31)CCC2)c1ccc2ccc3cccc4ccc1c2c34	?	/	/	24%	/
C[C@H](NC(=O)[C@@H](N)Cc1ccc(O)cc1)C(=O)NCC(=O)N[C@H]1CSSC[C@@H](C(=O)O)NC(=O)[C@H](CO)NC(=O)[C@H]([C@@H](C)O)NC(=O)[C@H](Cc2ccccc2)NC(=O)[C@H]([C@@H](C)O)NC(=O)[C@H](CCCCN)NC(=O)[C@@H](Cc2c[nH]c3ccccc23)NC(=O)[C@H](Cc2ccccc2)NC(=O)[C@H](Cc2ccccc2)NC(=O)[C@H](CC(N)=O)NC(=O)[C@H](CCCCN)NC1=O	/	/	0	/	/
CC[C@H](C)[C@H](NC(=O)[C@H](CCC(=O)O)NC(=O)CNC(=O)[C@@H](NC(=O)[C@@H]1CCCN1C(=O)[C@@H](NC(=O)[C@@H]1CCCN1C(=O)[C@@H]1CCCN1C(=O)[C@H](CC(N)=O)NC(=O)[C@H](CC(N)=O)NC(=O)[C@@H](NC(=O)[C@H](CCSC)NC(=O)[C@H](Cc1c[nH]c2ccccc12)NC(=O)CNC(=O)[C@@H](NC(=O)[C@H](CCC(N)=O)NC(=O)[C@@H](N)CCC(=O)O)[C@@H](C)CC)[C@@H](C)O)[C@@H](C)CC)C(C)C)C(=O)O	/	/	1	/	/
CC1(C)OC(=O)C2(Cc3ccc(Cl)cc3N3CCCC32)C(=O)O1 (centres undefined)	16%	/	/	4%	/
O=C(CCN1CCCC1)c1cccs1	0.4µM*	4%	5	5%[57.1 µM]	16%
c1ccc(CCNc2ccnc3cc4ccccc4cc23)cc1	18%[57.1 µM]	20%	-44*	65%[57.1 µM]	-9%
CCOC(=O)/C(=C\c1ccccc1)NC(=O)c1ccccc1	-2%	-3%	-5	-8%	2%
CN(C(=O)COC(=O)c1ccccc1OCC(=O)Nc1ccc(Br)cc1)c1ccccc1	30%	/	/	6%	/
COC1=C(OC)C(=O)C(CCCCCCCCCCO)=C(C)C1=O	/	/	-65*	/	-23%
COc1ccc2c(c1)Cc1sc(NC(C)=O)nc1-2	-10%[57.1 µM]	1%	-31*	3%[57.1 µM]	-24%
CCOC(=O)[C@H]1[C@H]2COc3ccc(C)cc3[C@@H]2N2C(=O)CN(Cc3ccco3)C(=O)[C@@]12C	56µM*	-6%	/	3%	3%
O=c1[nH]c(Nc2ccccn2)cc2ccccc12	43%	10%	/	81%	/
COc1ccccc1NS(=O)(=O)c1cccc(C(=O)N/N=C/c2ccc([N+](=O)[O-])o2)c1	40µM*	14%	/	-10%	-14%
COc1ccccc1C1(O)CCN(CCCn2c3ccccc3c3ccccc32)CC1	/	/	4	/	/
